According to article PMC5540273 (PLoS ONE, 2017):

How the values were obtained:
Settings in all cases: concentration: 1 μM, replicates: in singlicate; n = 1
PAK1 = tested on: PAK1
PAK2 = tested on: PAK2
PAK3 = tested on: PAK3
PAK4 = tested on: PAK4
PAK6 = tested on: PAK6
PAK7 = tested on: PAK7
PCTK1 = tested on: T1, PCTK1
T1 construct: gene CDK16

PCTK2 = tested on: T2, PCTK2
T2 construct: gene CDK17

PCTK3 = tested on: T3, PCTK3
T3 construct: gene CDK18

PDGFRA = tested on: PDGFRA
PDGFRB = tested on: PDGFRB
PDPK1 = tested on: PDPK1
PFTAIRE2 = tested on: PFTAIRE2
PFTK1 = tested on: T4, PFTK1
T4 construct: gene CDK14

PHKG1 = tested on: PHKG1
PHKG2 = tested on: PHKG2
PIK3C2B = tested on: PIK3C2B
PIK3C2G = tested on: PIK3C2G
PIK3CA = tested on: PIK3CA
PIK3CB = tested on: PIK3CB
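Also: KINOMEscan kinase panel screen.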

Structure (SMILES) | %Inh (PAK1) [%] | %Inh (PAK2) [%] | %Inh (PAK3) [%] | %Inh (PAK4) [%] | %Inh (PAK6) [%] | %Inh (PAK7) [%] | %Inh (PCTK1) [%] | %Inh (PCTK2) [%] | %Inh (PCTK3) [%] | %Inh (PDGFRA) [%] | %Inh (PDGFRB) [%] | %Inh (PDPK1) [%] | %Inh (PFTAIRE2) [%] | %Inh (PFTK1) [%] | %Inh (PHKG1) [%] | %Inh (PHKG2) [%] | %Inh (PIK3C2B) [%] | %Inh (PIK3C2G) [%] | %Inh (PIK3CA) [%] | %Inh (PIK3CB) [%]
Cl.c1ccc(Cn2ncc3cc(Nc4ncnc5ccccc45)ccc32)cc1 [GW273749] | 5 | 0 | 0 | 0 | 15 | 6 | 0 | 0 | 23 | 0 | 0 | 0 | 20 | 14 | 0 | 0 | 16 | 0 | 0 | 7
Cn1cc(-c2ccc3c(c2)CCN3C(=O)Cc2cccc(C(F)(F)F)c2)c2c(N)ncnc21 [GSK2606414] | 0 | 0 | 25 | 0 | 0 | 0 | 4 | 0 | 0 | 38 | 55 | 6 | 18 | 0 | 6 | 0 | 0 | 2 | 0 | 0
Nc1nc(-c2ccc3c(N)n[nH]c3c2)cc(N2CCCCC2)n1 [GSK2228768] | 2 | 20 | 6 | 0 | 0 | 0 | 5 | 0 | 9 | 0 | 8 | 94.6 | 1 | 9 | 0 | 0 | 0 | 0 | 0 | 0
Clc1ccc(-c2cc(-c3c[nH]nc3-c3ccccn3)ccn2)cc1 [GW681251] | 3 | 0 | 2 | 39 | 1 | 0 | 0 | 0 | 12 | 0 | 62 | 0 | 1 | 0 | 0 | 0 | 0 | 0 | 0 | 0
CCn1c(-c2ccncc2)nc2cnccc21 [SB-735216] | 0 | 47 | 0 | 0 | 0 | 0 | 0 | 0 | 0 | 13 | 1 | 0 | 0 | 3 | 3 | 0 | 19 | 0 | 0 | 0
O=C(CCO)NCCn1ccc2ncnc(Nc3ccc(Oc4cccc(C(F)(F)F)c4)c(Cl)c3)c21 | 0 | 2 | 28 | 0 | 0 | 0 | 0 | 0 | 0 | 0 | 0 | 0 | 0 | 19 | 0 | 3 | 0 | 0 | 0 | 0
COC(=O)c1c(-c2ccccc2)c2cc(Cl)ccc2c(=O)n1Cc1ccc(S(C)(=O)=O)cc1 | 6 | 0 | 0 | 0 | 0 | 0 | 28 | 3 | 0 | 15 | 78 | 16 | 0 | 11 | 4 | 0 | 10 | 24 | 10 | 21
Nc1nc(-c2cccnc2)c(-c2ccnc3ccccc23)s1 [GW684083] | 0 | 4 | 20 | 0 | 0 | 0 | 0 | 0 | 11 | 0 | 28 | 0 | 16 | 27 | 14 | 0 | 0 | 0 | 0 | 0
Cl.Cl.c1ccc(-c2cc3ccncc3cc2OC2CCNCC2)cc1 [GSK1122999] | 15 | 31 | 47 | 0 | 0 | 2 | 2 | 12 | 13 | 0 | 42 | 0 | 34 | 12 | 2 | 0 | 7 | 0 | 4 | 26
Nc1nc(-c2ccccn2)c(-c2ccnc3ccccc23)s1 [GW548057] | 0 | 0 | 0 | 0 | 1 | 26 | 0 | 18 | 16 | 1 | 23 | 0 | 9 | 29 | 0 | 6 | 0 | 0 | 7 | 14
Cn1ccc2ncnc(Oc3ccc(NC(=O)Nc4cccnc4)c(Cl)c3)c21 | 17 | 24 | 38 | 1 | 16 | 0 | 19 | 12 | 0 | 91.8 | 99.7 | 0 | 10 | 0 | 15 | 0 | 6 | 19 | 4 | 3
CCc1nc(-c2cccc(C)c2)c(-c2ccnc(NC(=O)c3ccccc3)c2)s1 | 0 | 0 | 2 | 0 | 3 | 0 | 24 | 7 | 1 | 0 | 0 | 0 | 17 | 10 | 0 | 0 | 14 | 49 | 0 | 29
O=c1cc(N2CCOCC2)nc2n(Cc3cccc(Cl)c3)ccn12 [GSK2296823] | 6 | 10 | 0 | 0 | 0 | 53 | 5 | 0 | 17 | 0 | 15 | 0 | 14 | 18 | 0 | 0 | 6 | 0 | 0 | 98.5
C[C@H]1CC[C@@H](C(=O)Nc2ccccc2)CN1c1cc(-c2ccc3c(N)n[nH]c3c2)nc(N)n1 [GSK2283293] | 0 | 3 | 0 | 0 | 0 | 0 | 0 | 0 | 12 | 0 | 11 | 25 | 15 | 11 | 0 | 0 | 0 | 0 | 0 | 0
Fc1cccc(COc2ccc(Nc3ncnc4sc(-c5ccc[nH]5)cc34)cc2Cl)c1 [GW707818] | 6 | 5 | 0 | 6 | 11 | 12 | 0 | 22 | 0 | 0 | 19 | 5 | 22 | 23 | 0 | 12 | 0 | 7 | 0 | 1
